Source: PubChem (National Center for Advancing Translational Sciences (NCATS))
Giardia kill = Giardia lamblia killing; Giardia lamblia trophozoite viability; activity change, % at 7.66 µM, hits read low; 0.15% of 340,000 active; AID 540267; in the data active = activity change below about -80%; inconclusive = between about -30% and that limit;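 also: parasites exposed to compound for two days anaerobically before the ATP read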
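Viability, read as ATP luminescence: trophozoites at 100 cells/well, compound added, 48 hrs anaerobic at 37 deg C, then 15-30 min room-temperature development before reading.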
DT40 TDP1 no CPT = qHTS for Inhibitors of human tyrosyl-DNA phosphodiesterase 1 (TDP1): qHTS in cells in absence of CPT; DT40 Tdp1-/- hTDP1 cells, no CPT, ATP luminescence, 48 h; Potency, µM (series often up to 46.2 µM), most hits filed as inhibitors; 15% of 420,000 active; AID 686978, 2013; also: nearly all actives have a fitted effect of over 55% in size
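Compound effects on proliferation are scored in DT40 Tdp1-/-;hTDP1 cells in the absence of CPT. ATP levels (CellTiter-Glo luminescence) are recorded after a ≥48 hr, 37 °C incubation.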
ELG1 repair inh = ELG1-dependent DNA repair inhibition. HEK293T ELG1-luciferase reporter, luminescence, 16 h; DNA damage induced by 5-fluorouridine. Potency, µM (series often up to 46.1 µM), hits mostly inhibitors. 2.3% of 330,000 active; also: nearly all actives have a fitted effect of over 55% in size
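HEK293T cells expressing luciferase-tagged ELG1 (2,000/well) received 5-Fluorouridine plus compound or DMSO for 16 hr at 37 °C. Luciferase was read by ONE-Glo luminescence after 30 min at room temperature.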
TDP1 cell CPT = growth inhibition of DT40 Tdp1-/-;hTDP1 cells with camptothecin (screen for TDP1 inhibitors). chicken DT40 Tdp1-/-;hTDP1 cells + 20 nM CPT, ATP luminescence, 48 h. 12% of 420,000 active. Potency, µM (top dose mostly 46.2 µM), most hits filed as inhibitors; also: nearly all actives have a fitted effect of over 55% in size
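Chicken DT40 Tdp1-/- cells stably complemented with human TDP1 were seeded at 400 cells/well in medium containing 20 nM camptothecin, exposed to pin-transferred compounds, and grown at 37 °C for at least 48 hr. Viability was read as ATP luminescence.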
IL1B secr inh = inflammasome signaling inhibition, IL-1 beta readout. THP-1 LPS/ATP IL-1B secretion, AlphaLISA, 16 h; active compounds read low. activity change, % at 57.5 µM. 4.7% of 360,000 active; in the data active = activity change below about -50%; inconclusive = mostly about -30% to -49%
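Secreted IL-1B measured by AlphaLISA bead assay after 16 h compound exposure of THP-1 cells; compounds (final up to 57.5 uM) added 1 h before LPS (250 ng/mL) and ATP (1.25 mM) stimulation; lower signal means less secretion.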
TDP1 block = blocks human tyrosyl-DNA phosphodiesterase 1; recombinant TDP1, AlphaScreen DNA substrate cleavage; AID 485290; Potency, µM (doses to about 130 µM), usual class: inhibitors; 0.28% of 350,000 active; Q9NUW8; also: nearly all actives have a fitted effect of over 40% in size
Target sequence (Q9NUW8 whole entry, looked up): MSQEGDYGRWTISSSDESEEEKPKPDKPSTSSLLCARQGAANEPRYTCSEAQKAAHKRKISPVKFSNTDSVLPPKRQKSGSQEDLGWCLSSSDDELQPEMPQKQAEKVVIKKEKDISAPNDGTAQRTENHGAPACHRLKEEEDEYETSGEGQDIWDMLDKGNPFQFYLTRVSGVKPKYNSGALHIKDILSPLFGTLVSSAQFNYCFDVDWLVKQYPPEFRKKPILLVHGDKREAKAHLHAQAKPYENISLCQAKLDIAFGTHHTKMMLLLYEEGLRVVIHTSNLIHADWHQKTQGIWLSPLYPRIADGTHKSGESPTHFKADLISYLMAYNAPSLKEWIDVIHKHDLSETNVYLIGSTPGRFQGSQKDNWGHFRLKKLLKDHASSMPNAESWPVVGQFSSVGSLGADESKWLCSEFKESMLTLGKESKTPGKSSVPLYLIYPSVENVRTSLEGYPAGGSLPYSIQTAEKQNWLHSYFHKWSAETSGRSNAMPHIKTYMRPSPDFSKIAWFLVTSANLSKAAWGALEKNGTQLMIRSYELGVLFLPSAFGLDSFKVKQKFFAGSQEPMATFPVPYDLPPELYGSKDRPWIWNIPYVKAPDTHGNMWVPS
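Here, a 5' biotin and 3' phosphotyrosine-FITC DNA oligonucleotide reports Tdp1 activity: intact substrate bridges AlphaScreen beads, while cleavage leaves a 3' phosphate and drops signal. All incubations at room temperature.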
Of the large screens only hits and unclear results are named; the others gave an inactive call. Sampled rows, rich in hits. Any-hit rate of the full collection: about 19%. Unless noted, calls follow the shape of the dose curve; as a rule, active = well fitted curve in the direction sought with a large enough effect; inconclusive = small, poorly fitted or top-dose-only effect, or another doubt; inactive = no such curve, though single readings can be large; an effect the other way counts as inactive or inconclusive.

Cc1cc(C2C(C#N)=C(N)Oc3n[nH]c(C)c32)c(C)s1 (stereo not given)	DT40 TDP1 no CPT inconclusive, TDP1 cell CPT 8.2µM, IL1B secr inh inconclusive
OC[C@@H]1CN(Cc2ccc(-c3ccccc3)cc2)C[C@H](n2cnc3c(NC4CCC4)ncnc32)O1	DT40 TDP1 no CPT 4.11µM, TDP1 cell CPT 4.11µM (no result: Giardia kill, ELG1 repair inh, TDP1 block)
CCOC(=O)c1cc(C)n(CC2CCC(C(=O)Nc3ccccc3OC)CC2)c1C (stereo not given)	DT40 TDP1 no CPT inconclusive, TDP1 cell CPT 18.4µM (no result: Giardia kill, ELG1 repair inh, IL1B secr inh)
CCOC(=O)Cc1csc(NC(=O)c2ccc(N3CCOCC3)cc2[N+](=O)[O-])n1	DT40 TDP1 no CPT inconclusive, ELG1 repair inh inconclusive, TDP1 cell CPT 23µM
O=S(=O)(c1ccc(Br)cc1)c1nc(-c2cccs2)oc1SCc1ccccc1F	DT40 TDP1 no CPT inconclusive, TDP1 cell CPT inconclusive (no result: Giardia kill, ELG1 repair inh, IL1B secr inh)
COc1cccc2cc(-c3nnc(Nc4ccccc4C)s3)c(=O)oc12	DT40 TDP1 no CPT 8.2µM, TDP1 cell CPT inconclusive (no result: Giardia kill, ELG1 repair inh, IL1B secr inh)
O=C(CSc1nc(-c2ccccc2)c2ccccc2n1)Nc1ccc(F)cc1	none (no result: Giardia kill, ELG1 repair inh, IL1B secr inh)
COc1cccc(N2C(C(C)=O)=NN(c3ccccc3)C2c2ccc(N3CCOCC3)cc2)c1 (stereo not given)	DT40 TDP1 no CPT 16µM, ELG1 repair inh inconclusive, TDP1 cell CPT 18µM
Cc1ccc(NC(=O)c2ccc(Cl)c(S(=O)(=O)N3CCCCCC3)c2)nc1	DT40 TDP1 no CPT inconclusive, ELG1 repair inh inconclusive
O=C(COc1cccc(NC(=O)c2cccc([N+](=O)[O-])c2)c1)c1ccc(Br)cc1	DT40 TDP1 no CPT inconclusive, ELG1 repair inh 9.2µM, TDP1 cell CPT inconclusive, IL1B secr inh -72
CCOC(=O)c1cc(C)n(CC2CCC(C(=O)Nc3ccc(OCC)cc3)CC2)c1C (stereo not given)	DT40 TDP1 no CPT 20.6µM, TDP1 cell CPT 16.4µM (no result: Giardia kill, ELG1 repair inh, IL1B secr inh)
COc1ccc(-c2ccc3c(c2)S(=O)(=O)c2cccc(C(=O)NCc4ccccc4Cl)c2C3=O)cc1OC	DT40 TDP1 no CPT 15µM, ELG1 repair inh inconclusive, TDP1 cell CPT 21µM, TDP1 block 25µM
CCN(CC)C(=O)C1=C(C)N(CCCN2CCCC2=O)C(=O)C(CC(=O)NCc2cccs2)C1 (stereo not given)	none (no result: Giardia kill, ELG1 repair inh, TDP1 block)
Nc1nc(SCc2ccccc2)c2ncn(C3CCCO3)c2n1 (stereo not given)	DT40 TDP1 no CPT inconclusive, TDP1 cell CPT inconclusive (no result: ELG1 repair inh, TDP1 block)
Cc1cc(C(=O)NCc2nc(-c3cccc(NC(=O)c4cc(C)oc4C)c3)oc2C)nc(C)n1	DT40 TDP1 no CPT 20.6µM (no result: Giardia kill, ELG1 repair inh, IL1B secr inh, TDP1 block)
CCc1ccc(NC(=O)CNCc2ccc(OC)c(OC)c2)cc1	DT40 TDP1 no CPT inconclusive (no result: TDP1 block)
O=C(N/N=C/c1ccccn1)c1ccncc1	ELG1 repair inh inconclusive (no result: TDP1 block)
COCC(=O)N(CCc1ccc(OC)cc1)Cc1nc2ccccc2c(=O)[nH]1	DT40 TDP1 no CPT 3.3µM, TDP1 cell CPT inconclusive
CCc1ccc2oc(-c3cc(NC(=O)c4cc([N+](=O)[O-])ccc4N4CCOCC4)ccc3Cl)nc2c1	DT40 TDP1 no CPT inconclusive, TDP1 cell CPT inconclusive (no result: Giardia kill, ELG1 repair inh, IL1B secr inh)
COc1cccc(CCNC(=O)c2cc(COc3cccc(OC)c3)on2)c1	DT40 TDP1 no CPT 16µM, TDP1 cell CPT inconclusive (no result: Giardia kill, ELG1 repair inh, TDP1 block)
Cc1c(Cl)ccc2sc(NC(=O)c3ccc(S(=O)(=O)N4CCCC4)cc3)nc12	none (no result: Giardia kill, ELG1 repair inh, IL1B secr inh)
O=C(NC(=S)Nc1ccc2c(c1)OCCO2)c1ccccc1	DT40 TDP1 no CPT 14µM, ELG1 repair inh inconclusive, TDP1 cell CPT inconclusive
CCOC(=O)N1CCC(N2Cc3cccc(C(=O)Nc4ccc(OC)c(OC)c4)c3C2=O)CC1	DT40 TDP1 no CPT inconclusive, ELG1 repair inh inconclusive, TDP1 cell CPT 18µM, IL1B secr inh inconclusive
O=S(=O)(/N=C(/Nc1cccc2ccccc12)c1ccccc1)c1cccs1	DT40 TDP1 no CPT inconclusive
Cc1cc(Cl)ccc1OCC(=O)N(Cc1ccco1)c1c(N)n(Cc2ccccc2)c(=O)[nH]c1=O	DT40 TDP1 no CPT inconclusive, TDP1 cell CPT inconclusive (no result: ELG1 repair inh, TDP1 block)
